# Source: PubChem (National Center for Advancing Translational Sciences (NCATS))
# The list is not random: actives were taken first. Their share in the collection is about 3%.
# LDHA block = blocks human lactate dehydrogenase A. hit rate 0.15% among 480,000. P00338. AID 1347041. purified LDHA, NADH/diaphorase-resazurin fluorescence; stronger effect = lower value. activity change, % (values are at about 110 or 230 µM); in the data active = activity change below about -30%; inconclusive = mostly about -25% to -30%;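 also: plate controls were DMSO wells for no effect and wells without enzyme for full effect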
#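 Remaining NADH was detected by diaphorase (0.133 mg/mL) converting 37 µM resazurin to fluorescent resorufin, read at 0 and 20 minutes. The preceding 5-minute room-temperature reaction used 2 nM LDHA, 0.2 mM sodium pyruvate and 0.06 mM NADH at pH 7.4.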
# hERG WT inh = KCNH2 (human, wildtype) channel inhibition; Q12809; U2OS, BacMam KCNH2, thallium flux FluxOr; stronger effect = lower value; activity change, % at 1.84 µM; hit rate 0.37% among 340,000;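 active = maximum activity change below -70%; inconclusive = maximum activity change between -70% and -50%; inactive = maximum activity change above -50%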; also: % is scaled to controls: 0 for no effect and ±100 for the full control effect
#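 U2OS cells were transduced with wild-type KCNH2 virus (2.03 x 10^8 / mL) for 4 h at room temperature, then cultured overnight at 37 C. Thallium flux was read with FluxOr dye. Rate constants were normalized to DMSO controls.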
# Chronic BCR inh = inhibitors of chronic active B-cell receptor signaling. Potency, µM (series often up to 46.1 µM), inactives show at the top dose activity change, negative = inhibition, most hits filed as inhibitors. hit rate 0.05% among 340,000. ABC-DLBCL IkBa-CBG/CBR reporter, luminescence ratio, 4 h; active = well fitted inhibition curve with a large enough effect in the signal ratio, with a control signal flat, not every such curve was filed as active; inconclusive = small, poorly fitted or top-dose-only effect, or effect the other way, or a change in a side signal; the % refers to the signal ratio;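 also: potency is read from the fitted curve at half-maximal effect; plate controls were basal doxycycline-induced cells for no effect and cells given 10 µM MG132 for full effect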
#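 TMD8 human ABC-DLBCL cells with doxycycline-inducible IκBα–green luciferase fusion and unfused red luciferase, in 0.5% FBS medium; compounds up to 46 uM, 4 h at 37C. Green/red luminescence ratio, filter-overlap corrected, fitted to concentration-response curves.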
# ALOX12 inh = ALOX12 (human) lipoxygenase inhibition | hit rate 1.1% among 580,000 | AID 1671190 | P18054 | purified 12hLO, xylenol orange hydroperoxide absorbance | Potency, µM (titrated, usually from 108 µM), without a hit: at the top dose activity change, negative = inhibition, hits mostly inhibitors; active = well fitted inhibition curve with a large enough effect; inconclusive = small, poorly fitted or top-dose-only effect, or another doubt; inactive = no such curve, though single readings can be large or run the other way; also: potency is read from the fitted curve at half-maximal effect; % is scaled to controls: 0 for no effect and ±100 for the full control effect
# Target sequence (P18054 whole entry, looked up): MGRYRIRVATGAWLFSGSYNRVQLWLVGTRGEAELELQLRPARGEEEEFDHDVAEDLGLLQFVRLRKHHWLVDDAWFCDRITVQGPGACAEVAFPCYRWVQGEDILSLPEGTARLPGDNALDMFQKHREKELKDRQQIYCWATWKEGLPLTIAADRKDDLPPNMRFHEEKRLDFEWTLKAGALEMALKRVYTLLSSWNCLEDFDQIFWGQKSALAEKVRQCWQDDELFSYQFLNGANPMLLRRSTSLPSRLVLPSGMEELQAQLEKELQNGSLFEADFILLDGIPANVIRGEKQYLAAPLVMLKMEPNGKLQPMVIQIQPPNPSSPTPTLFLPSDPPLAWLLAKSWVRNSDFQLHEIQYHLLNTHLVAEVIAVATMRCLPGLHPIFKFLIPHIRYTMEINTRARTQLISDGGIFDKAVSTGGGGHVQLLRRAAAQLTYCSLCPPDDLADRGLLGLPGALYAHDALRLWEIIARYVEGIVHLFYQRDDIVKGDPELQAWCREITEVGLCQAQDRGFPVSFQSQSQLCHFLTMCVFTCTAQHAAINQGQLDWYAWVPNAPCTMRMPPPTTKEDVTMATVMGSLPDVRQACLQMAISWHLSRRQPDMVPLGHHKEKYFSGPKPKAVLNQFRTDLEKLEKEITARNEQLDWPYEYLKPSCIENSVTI
#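 Purified human 12hLO at 150 nM in 25 mM Hepes, 0.01% Triton X-100, pH 7.0, preincubated 15 min at room temperature with compound. Reaction started with 40 uM arachidonic acid, 30 min at room temperature. Hydroperoxide measured by Fe-xylenol orange, 573/405 nm absorbance ratio.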
# ClpP mod = qHTS Assay for Activators of ClpP; ATP-dependent Clp protease proteolytic subunit (Bacillus subtilis (strain 168)), P80244; purified B. subtilis ClpP, FRET peptide cleavage, 20 min; Potency, µM (top dose mostly 57.5 µM), inactives show top-dose activity change, negative = active; hit rate 1.9% among 340,000; active = well fitted falling curve with a large enough effect; inconclusive = small, poorly fitted or top-dose-only effect; inactive = no such curve, though single readings can be large or run the other way; also: potency is read from the fitted curve at half-maximal effect; the source files actives as falling curves though it sought activators and does not explain the sign; nearly all actives have a fitted effect of over 65% in size
#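 Buffer: 100 mM Tris/HCl pH8, 100 mM KCl, 0.05% low protease BSA, 2.5% glycerol, 0.01% Tween-20. ClpP 10 microg/mL final; 20 min RT; delta FRET normalized to ADEP and DMSO controls.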
# KCNH2 3.1 inh = blocks the human KCNH2 3.1 channel isoform | AID 720553 | activity change, % (tested at about 1.8 µM) | hit rate 0.95% among 340,000 | U2OS KCNH2 3.1, thallium flux FluxOr; stronger effect = lower value;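 active = maximum activity change below -70%; inconclusive = maximum activity change from -70% to -50%; inactive = maximum activity change above -50%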;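 also: thallium influx rate constant from kinetic fluorescence after stimulation buffer; % is scaled to controls: 0 for no effect and ±100 for the full control effect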
#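 U2OS cells transduced with KCNH2 3.1 mutant virus (1.77 x 10^8 /mL, 4 h), plated overnight at 37 C, loaded 45 min with FluxOr dye plus Red40 quencher. Thallium flux rate constant from kinetic reads after stimulation buffer, normalised to controls.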
# Starred values were filed as active, the others as inactive; ? = inconclusive; / = no result given; [ ] = remark or other dose.
SMILES,LDHA block,hERG WT inh,Chronic BCR inh,ALOX12 inh,ClpP mod,KCNH2 3.1 inh
COc1ccccc1Nc1ccc2c(O)cc(S(=O)(=O)O)cc2c1,29,-1,/,10µM*,/,5
CC1CCC(COC(=O)C[N+]2(C)CCCCC2)C(C)C1 (centres undefined),-2,/,/,22µM*,/,/
CCOc1ccc(CN2CCN(Cc3cnc(-c4ccccc4)s3)CC2CCO)cc1 (centres undefined),-1,-96*,-5%,-3%,-3%,-97*
COC(=O)c1c(C)[nH]c(C(=O)OC(C)C(=O)NC2CCCCC2)c1C (centres undefined),12,/,/,3%,/,/
C[C@@H]1CN([C@H](C)CO)C(=O)CCCn2cc(nn2)CO[C@H]1CN(C)S(=O)(=O)c1ccc2c(c1)OCCCO2,-30*,1,/,0%,-2%,2
CN(CC1CCOC1)S(=O)(=O)c1ccccc1Br (centres undefined),/,/,/,22%,/,/
Cc1cccc(NC(=O)c2ccccc2SCC(=O)NCc2ccco2)c1,0,/,/,?,/,/
O=C(COc1cccnc1)N[C@H]1CCOC[C@H]1C1CCOCC1,/,/,/,23%,/,/
NC(=O)COc1ccc2cc(-c3ccccc3)c(=O)oc2c1,-16,-12,?,5%,4%,2
CCC(C(=O)N1CCCN(c2cc(-c3ccc(OC)cc3)[nH]n2)CC1)c1ccccc1 (centres undefined),/,/,/,54%,/,/
COc1ccc(OC)c(C2C(C(=O)Nc3nc4ccccc4s3)=C(C)NC3=C2C(=O)CCC3)c1 (centres undefined),-8,-4,7%,?,28µM*,7
CCOC(=O)Cc1c(C)nc2c(-c3ccc(Cl)cc3)c(C)[nH]n2c1=O,-4,15,11%,8%[57.4 µM],14µM*,3
CN(CC(=O)Nc1ccc(Oc2ccccc2)cc1)C1=NS(=O)(=O)c2ccccc21,-8,/,/,?,/,/
Cc1ccc(C(=O)N2CCC(c3nn(-c4ccc(Cl)cc4)c(=O)[nH]3)CC2)cc1,/,/,/,25µM*,/,/
CCc1ccc(-c2csc(Nc3ccc(O)c(C(=O)O)c3)n2)cc1,-1,/,/,?,/,/
CCCSc1nc2c(cnn2-c2ccc(C)c(C)c2)c(=O)[nH]1,0,4,1%,-6%,-4%,-123*
O=C(/C=C/c1ccc2ccccc2c1)c1cccnc1,5,/,/,?,/,/
O=C1C(Cl)=C(N2CCCC2)C(=O)N1c1ccc(F)cc1,-2,14,-10%,0%,25µM*,8
Cc1ccc(-n2nc3c(c2NC(=O)c2ccco2)CS(=O)C3)c(C)c1 (centres undefined),-9,-8,21%,?,25µM*,-10
COCCn1nnnc1C(c1ccc(OC)cc1OC)N1CCN(c2ccccc2)CC1 (centres undefined),-4,-7,?,0%,0%,4
CC(C)(C)c1cc(NC(=O)CSc2nnc(N)s2)n(-c2ccccc2)n1,-8,-2,3%,20%,28µM*,6
CCCCN(CCCC)CC(O)Cn1cc(/C=C/C(=O)c2ccccc2)c2ccccc21 (centres undefined),1,/,/,45µM*,-1%,/
CCC(=O)Nc1cccc(-c2nnc(-c3cccc(NC(=O)CC)c3)o2)c1,-2,11,?,1%,-8%,8
Cc1nnc(SCC(=O)Nc2ccc(Oc3ccccc3)cc2)n1N,-5,-21,-2%,0%,-2%,-3
O=C(O)CCC(=O)Nc1ccccc1C(=O)Nc1ccccc1,0,9,-12%,-8%,4%,15
